Assay results from PubChem BioAssay (NCI).
About 83,000 compounds went through this panel and 20% of them were active in at least one assay; those are over-represented in the sample as a whole.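 Percent growth is the endpoint: 0 to 100 indicates growth inhibition (40 means 60% inhibition), 0 means no net growth, and negative values indicate cell death.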 Unmarked numbers belong to inactive results. Activity calls are given as the source filed them. Rule for the calls: active = growth percent below 10; inactive = the rest.

Each compound was assayed on NCI-H522 lung (assay: NCI-60 one-dose screen, 48 h (100 = growth as untreated, 0 = no growth, -100 = all killed)). Conditions: 10 µM.
Work on `COc1ccc(N=Nc2cc(OC)c(OC)c(OC)c2)cc1` yielded a growth of 57%. With `COc1cc2cc(Oc3ccc(NC(=O)Nc4ccc(Cl)c(C(F)(F)F)c4)cc3)c(C)nc2cc1OC` the growth was -43.6% (active). For `COc1cccc(-c2nc3sccn3c2-c2cccc(S(C)(=O)=O)c2)c1`, the growth was 102%. For `COc1cc(-c2nn(-c3cccc(NC(=O)CCN4CCN(Cc5ccccc5)CC4)c3)cc2-c2ccncc2)ccc1Cl`, the growth was -31.4% (active). With `O=C(O)c1cc([N+](=O)[O-])ccc1Oc1ccccc1` the growth was 97.1%. `CCN(CC)CCCC(C)N=C(C1=C(C(=NC(C)CCCN(CC)CC)c2cccc(OC)c2)C(=O)NC1=O)c1cccc(OC)c1` (centres undefined) was tested, and the growth was -64.5% (active). Work on `O=[N+]([O-])c1cc(Cl)cc(Cl)c1O` yielded a growth of 82.3%. `O=C(CN1CCN(C(=O)c2ccccc2)CC1)Nc1ccccc1SCc1ccccc1` gave a growth of 50.9%. `CC(=O)Oc1cc(OC(C)=O)c2ccccc2c1OC(C)=O` was tested, and the growth was 68.2%. Compound `CCOC(=O)c1cc(C(=O)c2ccc(F)cc2F)n2ccccc12` has a growth of 70.1%. For `CN1CCN(CCCn2c(=O)c3sc4ncccc4c3n3nnc(-c4ccccc4)c23)CC1`, the growth was -83.9% (active). `O=C(CCl)Nc1ccc(Cc2ccc(NC(=O)CCl)cc2)cc1` was tested, and the growth was -81% (active). With `COc1cc(/C=C2\CCCC3=C2N=C2SC(C)=CN2C3c2cc(OC)c(OC)c(OC)c2)cc(OC)c1OC` (centres undefined) the growth was -21.8% (active). `Oc1cccc(-c2nc3sccn3c2-c2ccncn2)c1` was tested, and the growth was 98.9%.

The compounds below were run on A549/ATCC NSCLC in the same assay as above. Conditions: 10 µM.
Compound `NS(=O)(=O)Oc1ccc(-c2ccc3sccc3c2)cc1` has a growth of 98.3%. Compound `C=C(C)[C@@H]1CC[C@]2(COCCC#N)CC[C@]3(C)[C@H](CC[C@@H]4[C@@]5(C)Cc6c([nH]c7ccccc67)C(C)(C)[C@@H]5CC[C@]43C)[C@@H]12` has a growth of 99.8%. With `O=S(=O)(Oc1ccc(-c2ccc3sccc3c2)cc1)c1ccc(F)cc1` the growth was 94%. Work on `Cc1nn(-c2ccccc2)c2nc(Cl)c(C=O)c(-c3ccccc3)c12` yielded a growth of 78.3%. `Cc1ccc(S(=O)(=O)N/N=C2\CCCc3ccccc32)cc1` gave a growth of 101%. In the case of `COc1ccc(-c2cc(-c3ccc(OC)c(OC)c3)nc(SCCCC(=O)NO)n2)cc1`, the growth is reported as -0.0794% (active). Work on `CC(C)C[C@H](NC(=O)Cn1cccc(CNC(=O)c2ccccc2)c1=O)B(O)O` yielded a growth of 43.9%. Compound `CC[C@@H](C(=O)[C@@H](C)[C@@H](O)[C@H](C)[C@@H]1O[C@@H]([C@@H](CC)C(=O)O)CC[C@@H]1C)C1O[C@]2(C=CC(=O)[C@]3(CC[C@@](C)([C@H]4CC[C@](O)(CC)[C@H](C)O4)O3)O2)[C@H](C)C[C@@H]1C` (some centres undefined) has a growth of 28.3%. Compound `CCOC(=O)/C(=C(\C)N)C1CC(=O)NC1=O` (centres undefined) has a growth of 101%. `COc1cc(-c2nn(-c3cccc(NC(=O)CCNc4ccc(N5CCOCC5)cc4)c3)cc2-c2ccncc2)ccc1Cl` gave a growth of 17.5%. Work on `CC(=O)N[C@H](C(=O)N[C@@H](CCCNC(=N)N)C(=O)N[C@@H](CCCCN)C(=O)N[C@@H](CCCNC(=N)N)C(=O)N[C@]1(C)CCCCCC/C=C\CCC[C@@](C)(C(=O)N[C@@H](CCCNC(=N)N)C(=O)N[C@@H](CCC(=O)O)C(=O)N[C@@H](CC(C)C)C(=O)N[C@H](C(=O)N[C@@H](CCC(=O)O)C(N)=O)C(C)C)NC(=O)[C@H](CCC(N)=O)NC(=O)[C@H](CC(C)C)NC(=O)[C@H](CC(C)C)NC(=O)[C@H](CCCNC(=N)N)NC(=O)[C@H](CCCNC(=N)N)NC(=O)[C@H](CC(C)C)NC1=O)C(C)C` yielded a growth of 12.4%. Work on `O=C1c2ccccc2C(=O)c2c1ccc1c(=O)n(-c3ccccc3C(F)(F)F)nnc21` yielded a growth of 13.1%. `Cc1c(Cl)cccc1NC(=O)CCCl` showed a growth of 92.8%. For `COc1cc(-c2csc(NC(=O)Nc3cc(C(F)(F)F)cc(C(F)(F)F)c3)n2)cc(OC)c1OC`, the growth was 11.9%. In the case of `Nc1ccn(Cc2nnc(CCC(=O)c3nc4ccccc4[nH]3)o2)c(=O)n1`, the growth is reported as 63.8%. In the case of `O=C1C=C(Nc2cccc(Br)c2)c2ccccc2C1=O`, the growth is reported as 16.7%. `COc1cccc(N=Nc2cccc(OC)c2)c1` showed a growth of 83.9%. Work on `C=CCN(CC=C)C(=O)[C@H](CC)[C@@H]1CC[C@@H](C)[C@@H]([C@H](C)[C@@H](O)[C@@H](C)C(=O)[C@H](CC)C2O[C@]3(C=C[C@@H](O)[C@]4(CC[C@@](C)([C@H]5CC[C@](O)(CC)[C@H](C)O5)O4)O3)[C@H](C)C[C@@H]2C)O1` (some centres undefined) yielded a growth of 11.5%. In the case of `O=C1/C=C/[C@@H](O)[C@@H]2C[C@@H](O)C[C@H]2/C=C/CCC[C@@H](C(F)(F)F)O1`, the growth is reported as 99.3%. `CC[C@@H](C(=O)[C@@H](C)[C@@H](O)[C@H](C)[C@@H]1O[C@@H]([C@@H](CC)C(=O)N(CC)CC)CC[C@@H]1C)C1O[C@]2(C=CC(=O)[C@]3(CC[C@@](C)([C@H]4CC[C@](O)(CC)[C@H](C)O4)O3)O2)[C@H](C)C[C@@H]1C` (some centres undefined) was tested, and the growth was 28.3%. In the case of `O=S(=O)(O)c1ccc(Cl)cc1`, the growth is reported as 97%. With `CCN(CC)CCOc1cccc2c1C(=O)c1ccccc1C2=O` the growth was 90.6%. Work on `CC[C@@H]1NC(=O)[C@H]([C@H](O)[C@H](C)C/C=C/c2ccc(CN3C(=O)CCCC3=O)cc2)N(C)C(=O)[C@H](C(C)C)N(C)C(=O)[C@H](CC(C)C)N(C)C(=O)[C@H](CC(C)C)N(C)C(=O)[C@@H](C)NC(=O)[C@H](C)NC(=O)[C@H](CC(C)C)N(C)C(=O)[C@H](C(C)C)NC(=O)[C@H](CC(C)C)N(C)C(=O)CN(C)C1=O` yielded a growth of 47.1%. `O=C(Nc1ccc(NS(=O)(=O)c2ccc(F)cc2)cc1)C12CC3CC(CC(C3)C1)C2` was tested, and the growth was 86.6%. `C/C(=N\O)c1ccc(NC(=O)CSc2nnc(-c3ccccc3)n2-c2ccccc2)cc1` gave a growth of 81.9%. With `CC(=O)Nc1ccc2c(c1)C(=O)c1cccc(C(=O)O)c1-2` the growth was 97.6%. `COc1ccc(N=Nc2cc(OC)c(OC)c(OC)c2)cc1` gave a growth of 73%. In the case of `COc1cc2cc(Oc3ccc(NC(=O)Nc4ccc(Cl)c(C(F)(F)F)c4)cc3)c(C)nc2cc1OC`, the growth is reported as -17.2% (active). For `COc1cccc(-c2nc3sccn3c2-c2cccc(S(C)(=O)=O)c2)c1`, the growth was 102%. `COc1cc(-c2nn(-c3cccc(NC(=O)CCN4CCN(Cc5ccccc5)CC4)c3)cc2-c2ccncc2)ccc1Cl` gave a growth of 11.6%. For `O=C(O)c1cc([N+](=O)[O-])ccc1Oc1ccccc1`, the growth was 99.7%. `CCN(CC)CCCC(C)N=C(C1=C(C(=NC(C)CCCN(CC)CC)c2cccc(OC)c2)C(=O)NC1=O)c1cccc(OC)c1` (centres undefined) was tested, and the growth was -81.7% (active). Work on `O=[N+]([O-])c1cc(Cl)cc(Cl)c1O` yielded a growth of 97.4%. `O=C(CN1CCN(C(=O)c2ccccc2)CC1)Nc1ccccc1SCc1ccccc1` gave a growth of 83.4%. Compound `CC(=O)Oc1cc(OC(C)=O)c2ccccc2c1OC(C)=O` has a growth of 82.5%. `CCOC(=O)c1cc(C(=O)c2ccc(F)cc2F)n2ccccc12` showed a growth of 86%. Compound `CN1CCN(CCCn2c(=O)c3sc4ncccc4c3n3nnc(-c4ccccc4)c23)CC1` has a growth of 12%. `O=C(CCl)Nc1ccc(Cc2ccc(NC(=O)CCl)cc2)cc1` was tested, and the growth was 25.3%. With `COc1cc(/C=C2\CCCC3=C2N=C2SC(C)=CN2C3c2cc(OC)c(OC)c(OC)c2)cc(OC)c1OC` (centres undefined) the growth was -23.4% (active). In the case of `Oc1cccc(-c2nc3sccn3c2-c2ccncn2)c1`, the growth is reported as 100%.
